# “And” between values parts separate entries of the source, which are not always exact repeats. Identical values can stand only once. The whole screen tested about 5,500 compounds, of which about 2,000 (36%) were called active. Not shown: some 18% with an inconclusive outcome. The list shows a part of the results. Unmarked numbers belong to inactive results. Rule as the data show it: active = normalized growth mostly below about 0.91 (no sharp cut-off); inconclusive = no clear call, values can overlap the other calls; inactive = mostly above about 0.92.
# Assay: chemical genetic growth profiling, strain panel (AID 1159580);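 also: tested at 20 µM; growth read once vehicle control cultures reached saturation at 30 °C; 1 = growth at the plate median or of vehicle wells; lower values mean less growth of the strain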
# Conditions: growth OD
compound,measurement,setting,value
O=C(c1ccc(Cl)cc1)N1CCN(c2ccc(C(F)(F)F)cn2)CC1,normalized growth,"S. cerevisiae deletion strains, locus YAL013W, strain DEP1, stronger effect = lower value",0.934
same,normalized growth,"S. cerevisiae deletion strains, locus YAR019C, strain CDC15, stronger effect = lower value",0.973
same,normalized growth,"S. cerevisiae deletion strains, locus YBL105C, strain PKC1, stronger effect = lower value",0.992
same,normalized growth,"S. cerevisiae deletion strains, locus YBR135W, strain CKS1, stronger effect = lower value",0.997
same,normalized growth,"S. cerevisiae deletion strains, locus YBR136W, strain MEC1, stronger effect = lower value",0.988
same,normalized growth,"S. cerevisiae deletion strains, locus YBR160W, strain CDC28, stronger effect = lower value",0.973
same,normalized growth,"S. cerevisiae deletion strains, locus YBR229C, strain ROT2, stronger effect = lower value",0.824 (active)
same,normalized growth,"S. cerevisiae deletion strains, locus YDL017W, strain CDC7, stronger effect = lower value",0.995
same,normalized growth,"S. cerevisiae deletion strains, locus YDL028C, strain MPS1, stronger effect = lower value",0.968
same,normalized growth,"S. cerevisiae deletion strains, locus YDL101C, strain DUN1, stronger effect = lower value",0.986 and 0.988
same,normalized growth,"S. cerevisiae deletion strains, locus YDL108W, strain KIN28, stronger effect = lower value",0.979
same,normalized growth,"S. cerevisiae deletion strains, locus YDL132W, strain cdc53, stronger effect = lower value",0.988
same,normalized growth,"S. cerevisiae deletion strains, locus YDL214C, strain PRR2, stronger effect = lower value",0.937
same,normalized growth,"S. cerevisiae deletion strains, locus YDR052C, strain DBF4, stronger effect = lower value",1
same,normalized growth,"S. cerevisiae deletion strains, locus YDR054C, strain cdc34, stronger effect = lower value",0.978
same,normalized growth,"S. cerevisiae deletion strains, locus YDR150W, strain NUM1, stronger effect = lower value",0.843
same,normalized growth,"S. cerevisiae deletion strains, locus YDR226W, strain ADK1, stronger effect = lower value",0.979
same,normalized growth,"S. cerevisiae deletion strains, locus YDR477W, strain SNF1, stronger effect = lower value",0.936
same,normalized growth,"S. cerevisiae deletion strains, locus YEL061C, strain CIN8, stronger effect = lower value",0.8 (active)
same,normalized growth,"S. cerevisiae deletion strains, locus YER123W, strain YCK3, stronger effect = lower value",0.913
same,normalized growth,"S. cerevisiae deletion strains, locus YER133W, strain GLC7, stronger effect = lower value",0.955
same,normalized growth,"S. cerevisiae deletion strains, locus YFL009W, strain cdc4, stronger effect = lower value",0.967
same,normalized growth,"S. cerevisiae deletion strains, locus YFL029C, strain CAK1, stronger effect = lower value",0.981
same,normalized growth,"S. cerevisiae deletion strains, locus YFR003C, strain YPI1, stronger effect = lower value",0.993
same,normalized growth,"S. cerevisiae deletion strains, locus YFR019W, strain FAB1, stronger effect = lower value",0.968
same,normalized growth,"S. cerevisiae deletion strains, locus YFR028C, strain CDC14, stronger effect = lower value",0.978
same,normalized growth,"S. cerevisiae deletion strains, locus YGR040W, strain KSS1, stronger effect = lower value",0.954
same,normalized growth,"S. cerevisiae deletion strains, locus YGR052W, strain FMP48, stronger effect = lower value",0.978
same,normalized growth,"S. cerevisiae deletion strains, locus YGR078C, strain PAC10, stronger effect = lower value",0.933
same,normalized growth,"S. cerevisiae deletion strains, locus YGR092W, strain DBF2, stronger effect = lower value",0.89
same,normalized growth,"S. cerevisiae deletion strains, locus YGR229C, strain SMI1, stronger effect = lower value",0.551 (active)
same,normalized growth,"S. cerevisiae deletion strains, locus YHR030C, strain SLT2, stronger effect = lower value",0.0888 (active) and 0.729 (active)
same,normalized growth,"S. cerevisiae deletion strains, locus YHR079C, strain IRE1, stronger effect = lower value",0.88
same,normalized growth,"S. cerevisiae deletion strains, locus YHR082C, strain KSP1, stronger effect = lower value",0.96
same,normalized growth,"S. cerevisiae deletion strains, locus YHR087W, strain rtc3, stronger effect = lower value",0.947
same,normalized growth,"S. cerevisiae deletion strains, locus YHR205W, strain SCH9, stronger effect = lower value",0.857
same,normalized growth,"S. cerevisiae deletion strains, locus YIL147C, strain SLN1, stronger effect = lower value",0.986
same,normalized growth,"S. cerevisiae deletion strains, locus YJL095W, strain BCK1, stronger effect = lower value",0.892
same,normalized growth,"S. cerevisiae deletion strains, locus YJL128C, strain PBS2, stronger effect = lower value",0.942
same,normalized growth,"S. cerevisiae deletion strains, locus YJL157C, strain FAR1, stronger effect = lower value",0.979
same,normalized growth,"S. cerevisiae deletion strains, locus YJR016C, strain ILV3, stronger effect = lower value",0.986
same,normalized growth,"S. cerevisiae deletion strains, locus YJR043C, strain POL32, stronger effect = lower value",0.993
same,normalized growth,"S. cerevisiae deletion strains, locus YJR066W, strain TOR1 (second series), stronger effect = lower value",0.974
same,normalized growth,"S. cerevisiae deletion strains, locus YJR066W, strain TOR1, stronger effect = lower value",0.891
same,normalized growth,"S. cerevisiae deletion strains, locus YJR075W, strain HOC1, stronger effect = lower value",1.11 [resistant] (active)
same,normalized growth,"S. cerevisiae deletion strains, locus YKL048C, strain ELM1, stronger effect = lower value",0.963
same,normalized growth,"S. cerevisiae deletion strains, locus YKL067W, strain YNK1, stronger effect = lower value",0.925
same,normalized growth,"S. cerevisiae deletion strains, locus YKL101W, strain HSL1, stronger effect = lower value",0.911
same,normalized growth,"S. cerevisiae deletion strains, locus YKL193C, strain SDS22, stronger effect = lower value",0.988
same,normalized growth,"S. cerevisiae deletion strains, locus YKL203C, strain TOR2, stronger effect = lower value",1.02
same,normalized growth,"S. cerevisiae deletion strains, locus YLR039C, strain RIC1, stronger effect = lower value",1.16
same,normalized growth,"S. cerevisiae deletion strains, locus YLR058C, strain SHM2 (second series), stronger effect = lower value",0.974
same,normalized growth,"S. cerevisiae deletion strains, locus YLR085C, strain ARP6, stronger effect = lower value",0.436 (active)
same,normalized growth,"S. cerevisiae deletion strains, locus YLR113W, strain HOG1, stronger effect = lower value",0.813 (active)
same,normalized growth,"S. cerevisiae deletion strains, locus YLR133W, strain CKI1, stronger effect = lower value",0.95
same,normalized growth,"S. cerevisiae deletion strains, locus YLR262C, strain YPT6, stronger effect = lower value",1.1
same,normalized growth,"S. cerevisiae deletion strains, locus YLR403W, strain SFP1, stronger effect = lower value",0.957
same,normalized growth,"S. cerevisiae deletion strains, locus YML070W, strain DAK1, stronger effect = lower value",0.921
same,normalized growth,"S. cerevisiae deletion strains, locus YML094W, strain GIM5, stronger effect = lower value",0.802 (active)
same,normalized growth,"S. cerevisiae deletion strains, locus YMR001C, strain CDC5, stronger effect = lower value",0.977
same,normalized growth,"S. cerevisiae deletion strains, locus YMR205C, strain PFK2 (second series), stronger effect = lower value",0.957
same,normalized growth,"S. cerevisiae deletion strains, locus YMR219W, strain ESC1, stronger effect = lower value",0.958
same,normalized growth,"S. cerevisiae deletion strains, locus YMR263W, strain SAP30, stronger effect = lower value",0.963
same,normalized growth,"S. cerevisiae deletion strains, locus YMR277W, strain FCP1, stronger effect = lower value",0.962
same,normalized growth,"S. cerevisiae deletion strains, locus YMR307W, strain GAS1, stronger effect = lower value",0.272 (active)
same,normalized growth,"S. cerevisiae deletion strains, locus YNL006W, strain LST8, stronger effect = lower value",0.983
same,normalized growth,"S. cerevisiae deletion strains, locus YNL020C, strain ARK1, stronger effect = lower value",0.956
same,normalized growth,"S. cerevisiae deletion strains, locus YNL153C, strain GIM3, stronger effect = lower value",0.911 (active)
same,normalized growth,"S. cerevisiae deletion strains, locus YNL161W, strain CBK1, stronger effect = lower value",0.994
same,normalized growth,"S. cerevisiae deletion strains, locus YNL183C, strain NPR1, stronger effect = lower value",0.979
same,normalized growth,"S. cerevisiae deletion strains, locus YNL207W, strain RIO2, stronger effect = lower value",0.985
same,normalized growth,"S. cerevisiae deletion strains, locus YNL222W, strain SSU72, stronger effect = lower value",0.982
same,normalized growth,"S. cerevisiae deletion strains, locus YNL298W, strain CLA4 (second series), stronger effect = lower value",0.563 (active)
same,normalized growth,"S. cerevisiae deletion strains, locus YNL307C, strain MCK1 (second series), stronger effect = lower value",0.931
same,normalized growth,"S. cerevisiae deletion strains, locus YNL322C, strain KRE1, stronger effect = lower value",0.982
same,normalized growth,"S. cerevisiae deletion strains, locus YNR030W, strain Alg12, stronger effect = lower value",0.861 (active)
same,normalized growth,"S. cerevisiae deletion strains, locus YOL006C, strain TOP1, stronger effect = lower value",0.661 (active)
same,normalized growth,"S. cerevisiae deletion strains, locus YOL078W, strain AVO1, stronger effect = lower value",0.982
same,normalized growth,"S. cerevisiae deletion strains, locus YOL136C, strain PFK27, stronger effect = lower value",0.908
same,normalized growth,"S. cerevisiae deletion strains, locus YOR061W, strain CKA2, stronger effect = lower value",0.965
same,normalized growth,"S. cerevisiae deletion strains, locus YOR119C, strain RIO1, stronger effect = lower value",0.958
same,normalized growth,"S. cerevisiae deletion strains, locus YOR231W, strain MKK1, stronger effect = lower value",0.853
same,normalized growth,"S. cerevisiae deletion strains, locus YOR329C, strain SCD5, stronger effect = lower value",0.992
same,normalized growth,"S. cerevisiae deletion strains, locus YPL031C, strain PHO85, stronger effect = lower value",0.941
same,normalized growth,"S. cerevisiae deletion strains, locus YPL055C, strain LGE1, stronger effect = lower value",0.919
same,normalized growth,"S. cerevisiae deletion strains, locus YPL153C, strain RAD53, stronger effect = lower value",0.93
same,normalized growth,"S. cerevisiae deletion strains, locus YPL204W, strain HRR25, stronger effect = lower value",0.963
same,normalized growth,"S. cerevisiae deletion strains, locus YPL209C, strain IPL1, stronger effect = lower value",0.991
same,normalized growth,"S. cerevisiae deletion strains, locus YPL241C, strain CIN2, stronger effect = lower value",1.01
same,normalized growth,"S. cerevisiae deletion strains, locus YPL256C, strain CLN2, stronger effect = lower value",0.8 (active)
same,normalized growth,"S. cerevisiae deletion strains, locus YPR025C, strain CCL1, stronger effect = lower value",0.987
same,normalized growth,"S. cerevisiae deletion strains, locus YPR106W, strain ISR1, stronger effect = lower value",0.975
same,normalized growth,"S. cerevisiae deletion strains, locus YPR111W, strain DBF20, stronger effect = lower value",0.955
same,normalized growth,"S. cerevisiae deletion strains, locus YPR135W, strain CTF4, stronger effect = lower value",0.671
same,normalized growth,"S. cerevisiae deletion strains, strain NNK1, stronger effect = lower value",0.977
same,normalized growth,"S. cerevisiae deletion strains, strain TSCII, stronger effect = lower value",0.972
same,normalized growth,"S. cerevisiae strains, strain wild type, stronger effect = lower value",0.862 (active)

# — PubChem BioAssay AID1159580 (chemical genetic matrix, 2015)
